Granule exo inh = blocks lytic granule exocytosis | TALL-104 LAMP-1 surface exposure, flow cytometry; cells stimulated with thapsigargin and PMA | inhibition, % at 10 µM | 360,000 tested, 0.66% active;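 active means inhibition above about 55%, limit read from the data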
JMJD2C inh = inhibitors of human GASC-1 (JMJD2C) demethylase; 330,000 tested, 0.069% active; inhibition, % at 2.35 µM; AID 2099; GST-JMJD2C(1-420) H3K9me3 demethylation, DELFIA europium; Q9H3R0;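 active means more than half of a compound's replicate wells show inhibition beyond 50%, single wells judged on their own value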;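 further: signal counts dimethyl H3K9 product captured on neutravidin plate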
PfM18AAP inh = PfM18AAP enzyme inhibition. recombinant PfM18AAP, H-Glu-NHMec fluorogenic cleavage. inhibition, % at 7.35 µM. 290,000 tested, 1.2% active. AID 1822;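 active means inhibition above the campaign mean inhibition over all tested compounds plus 3 SD, cut at about 28% in these data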
ALR H2O2 inh = inhibitors of human sulfhydryl oxidase ALR; purified ALR, DTT oxidation, H2O2 HRP-luminol luminescence; inhibition, % (test concentration not listed); 290,000 tested, 3.8% active; AID 485317;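 active means mean replicate inhibition above about 79%, with every replicate also reaching it, limit read from the data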
Target sequence (P55789 whole entry, looked up): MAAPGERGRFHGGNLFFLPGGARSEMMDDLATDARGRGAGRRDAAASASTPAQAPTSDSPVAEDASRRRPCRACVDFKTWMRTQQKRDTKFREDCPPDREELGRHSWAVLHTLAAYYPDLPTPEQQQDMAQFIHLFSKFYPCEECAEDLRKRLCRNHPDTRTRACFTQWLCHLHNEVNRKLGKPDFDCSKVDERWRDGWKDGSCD
SMARCA2 activ = activators of SMARCA2 function. MG213 cells, MMTV-luciferase reporter, dexamethasone, overnight. 370,000 tested, 1% active. activation, % at 9.1 µM; in the data active means activation above about 7.8%
beta cell repl = MIN6 beta-cell proliferation induction; AID 2380; 330,000 tested, 0.29% active; MIN6 cells proliferation, ATPlite luminescence, 48 h; cells starved in 0.2% serum; 100% = growth in 10% serum; proliferation, % at 10 µM;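 active means compounds whose signal lies at least 3.5 SD above the mean of all wells on their plate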
A number is an active result; – = inactive; ? = inconclusive; · = no result given. An excerpt weighted towards active compounds, which were near 5.4% of everything screened.

SMILES	Granule exo inh	JMJD2C inh	PfM18AAP inh	ALR H2O2 inh	SMARCA2 activ	beta cell repl
Cc1ccc(-c2nc(CS(=O)CC(=O)NC(C)CCc3ccccc3)c(C)o2)cc1 (configuration not stated)	–	?	–	93	–	–
Cc1c(CCCC(=O)O)sc(N)c1C(=O)c1cccc(C(F)(F)F)c1	–	–	·	96	–	–
NNc1nc2c(-c3ccc(F)cc3)nnn2c2ccccc12	–	–	29.9	–	–	–
Cc1ccc(C(=O)NC(=S)NNC(=O)c2cccc([N+](=O)[O-])c2)cc1	–	–	–	99	–	–
COc1cc(/C=N/N(C)c2ccccc2)cc(Cl)c1O	–	–	–	99	–	–
O=C(NNC(=S)NC(=O)c1ccccc1)c1cccc([N+](=O)[O-])c1	–	–	–	98	–	–
CC(=Nc1ccc(C)cc1)c1sc2ccccc2c1O	–	–	–	–	–	–
O=C(Nc1ccc(F)cc1)C1=CC(=O)N2CCN=C2S1	·	–	29	–	·	–
COc1ccc(CNC(=O)CSCc2cnn(-c3ccccc3)c2-n2cccc2)cc1	–	–	–	–	–	–
Brc1ccc(-c2ncc3ccccn23)cc1	–	–	–	89	–	–
Cc1ccc(Oc2ccc(C(=O)NC3CCSC3=O)cn2)cc1 (configuration not stated)	–	–	–	99	–	–
Cc1ccc(NCc2nnc(SCC(=O)OC3CCCCC3)o2)c(C)c1	–	–	–	98	–	–
Cc1cc(Oc2ncccc2[N+](=O)[O-])c2cc(Cl)ccc2n1	–	–	–	97	–	–
CCC(=O)Nc1ccc2c(c1)C(=O)N(C)[C@@H]1CC[C@@H](CC(=O)NCCN3CCCCC3)O[C@H]1CO2	·	·	·	·	–	·
CCOc1cc(/C=C2/C(=O)ON=C2C)ccc1OCc1ccccc1F	77.9	–	–	–	–	–
Cc1cc2nc3c(=O)n(CCc4ccccc4)c(=O)[nH]c3nc2cc1N	–	–	34.0	–	–	–
COc1ccccc1NC(=O)CSc1nn2c(=O)c(C)nnc2s1	–	–	–	99	–	–
CC(=NNC(=O)CSc1nnc(-c2ccccc2)n1-c1ccccc1)c1cccc([N+](=O)[O-])c1	·	·	·	·	–	·
CCc1ccc(/C=N/NC(=O)Cc2cccn2C)cc1	–	–	–	96	–	–
COCCNC(=O)CSCc1nc(-c2ccc(SC)cc2)oc1C	–	–	–	99.8	–	–
COc1ccc(-c2nc(CS(=O)CC(=O)NC(C)CCc3ccccc3)c(C)o2)cc1OC (configuration not stated)	–	–	–	99	–	–
O=C(CSc1nc2ccccc2n1Cc1ccccc1)NN=C/C=C/c1ccccc1	·	·	·	·	–	·
CCN(CC)c1ccc(NC(=O)C2CCCN(S(=O)(=O)c3cnc[nH]3)C2)c(C)c1 (configuration not stated)	–	–	–	101	–	–
S=C(Nc1ccc(Br)cc1)OC1CCC12CCC(c1ccccc1)CC2 (configuration not stated)	·	·	·	·	–	·
Cc1ccc2occ(/C=N/NC(=O)c3ccc(O)cc3)c(=O)c2c1	–	–	–	98	–	–
SMILES	Granule exo inh	JMJD2C inh	PfM18AAP inh	ALR H2O2 inh	SMARCA2 activ	beta cell repl
COC(=O)c1cc2c(c3c4cc(OC)ccc4n(S(=O)(=O)c4cccc(C)c4)c13)C(=O)N(Cc1ccccc1OC)C2	·	·	·	·	–	·
COC(=O)C1=C(C)N(Cc2ccccc2C(F)(F)F)C(=NCc2ccc(C(F)(F)F)cc2)NC1c1cccc(Cl)c1 (configuration not stated)	·	·	·	·	–	·
C=CCN(C(=O)[C@@H](C)[C@@H](O)c1ccc(C(C)=O)cc1)c1ccccc1	·	·	·	·	–	·
O=C(NC(=S)NNC(=O)c1ccccc1[N+](=O)[O-])c1ccccc1	–	–	–	96	–	–
O=C1CN=CN=CN1c1ccc(Cl)cc1Cl	–	–	40.1	–	–	–
CCN(CC)C(=O)C1=C(C)N(Cc2ccc(C(C)(C)C)cc2)C(=O)C(CC(=O)NCc2cccs2)C1 (configuration not stated)	–	·	·	·	–	·
O=C(NCCc1c[nH]c2ccccc12)OCc1cn(Cc2ccccc2C(F)(F)F)nn1	·	·	·	·	–	·
COc1ccc2oc(C)c(C(=O)NN)c2c1	–	–	–	85	–	–
COc1ccc(NC(=O)N(C)C[C@H]2Oc3ccc(NS(=O)(=O)c4cn(C)cn4)cc3C(=O)N([C@H](C)CO)C[C@@H]2C)cc1	–	·	·	·	–	·
Cc1cccc(C(=O)NCC(c2ccco2)N2CCc3ccccc32)c1 (configuration not stated)	–	–	·	–	–	–
CCOC(=O)c1c(C(F)(F)F)cc(-c2ccc(F)cc2)nc1C	–	–	–	·	–	–
CC1CN(S(=O)(=O)c2cccc(-c3csc(-c4ccccc4)n3)c2)CC(C)O1 (configuration not stated)	–	–	–	98.1	–	–
O=S(=O)(Nc1nc2ccccc2nc1-[n+]1ccccc1)c1ccc(Cl)cc1	–	–	–	–	–	–

Bioassay records deposited in PubChem BioAssay by several laboratories.
